RXFP1 antag: blocks the human relaxin receptor RXFP1; Q9HBX9; HEK293-RXFP1, relaxin-stimulated cAMP HTRF, 30 min; hits give low values; activity change, negative = inhibition, % at 57.5 µM; 0.59% of 350,000 active; AID 1259400;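 active means activity change of -60% or lower, but not beyond a set lower limit; inconclusive means change between -60% and -40%, or beyond the set limit; inactive means change above -40%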; further: on the % scale 0 is the no-effect control and ±100 the full control effect
Akt phos inh: Akt phosphorylation inhibition | Neuro2A IGF-stimulated pAkt S473 HTRF, 20 min; hits give low values | activity change, % for hits at 50 µM | 0.32% of 360,000 active | AID 651550; in the data active means activity change below about -80%; inconclusive means mostly about -51% to -80%; further: on the % scale 0 is the no-effect control and ±100 the full control effect
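Neuro2A cells (4,500/well, DMEM with 0.5% FBS) were treated with compound at a single 50 µM final concentration, stimulated with 6 nM IGF for 20 min at 37 °C, and lysed. Phospho-Akt Ser473 was read by HTRF as 665/615 ratio ×10^4.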
gsp agonist: activates gsp, the McCune-Albright syndrome mutation | gsp mutant cells, cAMP HTRF, 30 min | 0.13% of 340,000 active | Potency, µM (series often up to 76.9 µM), inactives show at the top dose activation (cAMP increase), most hits filed as activators; active means well fitted activation curve with a large enough effect; inconclusive means small, poorly fitted or top-dose-only effect, or another doubt; inactive means no such curve, though single readings can be large or run the other way; cell line not stated here;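 further: phosphodiesterase inhibitor Ro 20-1724 added with compounds to block cAMP breakdown; potency means the concentration at half of the fitted maximal effect; nearly all actives have a fitted effect of over 60% in size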
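Cells in DMEM/10% FBS with G418 were pretreated with compounds in DMSO plus […] (300 uM stock) for 30 min at 37C. cAMP was measured by HTRF (cAMP-d2 plus anti-cAMP antibody-K) after 30 min at room temperature.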
gsp antagonist: antagonists of gsp mutant (McCune-Albright syndrome); gsp-mutant cells, cAMP HTRF, 30 min; Potency, µM (highest dose often 76.9 µM), for the others: at the highest dose activity change, negative = inhibition, most hits filed as inhibitors; 0.4% of 340,000 active; calls by dose curve; cell line not stated here;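 further: intracellular cAMP measured with PDE inhibitor Ro 20-1724 present during compound exposure; potency means the concentration at half of the fitted maximal effect; on the % scale 0 is the no-effect control and ±100 the full control effect; nearly all actives have a fitted effect of over 65% in size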
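Cells, 2000/well, grown 16–24 h in DMEM 10% FBS with 0.5 mg/ml G418, then compounds plus […] (300 uM addition stock), 30 min at 37C. cAMP read by HTRF (cAMP-d2 and anti-cAMP antibody-K in lysis buffer) after 30 min RT.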
TSHR antagonist: human thyrotropin receptor antagonism; 0.2% of 330,000 active; AID 504810; TSHR-expressing cells, TSH-stimulated cAMP HTRF, 2 h; hits give low values; P16473; activity change, negative = inhibition, % at 11.5 µM;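 active means activity change below a set negative limit, meaning inhibition stronger than a set level, cut at about -70% in these data; inconclusive means activity change between two set negative limits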; further: on the % scale 0 is the no-effect control and ±100 the full control effect
Target sequence (P16473 whole entry, looked up): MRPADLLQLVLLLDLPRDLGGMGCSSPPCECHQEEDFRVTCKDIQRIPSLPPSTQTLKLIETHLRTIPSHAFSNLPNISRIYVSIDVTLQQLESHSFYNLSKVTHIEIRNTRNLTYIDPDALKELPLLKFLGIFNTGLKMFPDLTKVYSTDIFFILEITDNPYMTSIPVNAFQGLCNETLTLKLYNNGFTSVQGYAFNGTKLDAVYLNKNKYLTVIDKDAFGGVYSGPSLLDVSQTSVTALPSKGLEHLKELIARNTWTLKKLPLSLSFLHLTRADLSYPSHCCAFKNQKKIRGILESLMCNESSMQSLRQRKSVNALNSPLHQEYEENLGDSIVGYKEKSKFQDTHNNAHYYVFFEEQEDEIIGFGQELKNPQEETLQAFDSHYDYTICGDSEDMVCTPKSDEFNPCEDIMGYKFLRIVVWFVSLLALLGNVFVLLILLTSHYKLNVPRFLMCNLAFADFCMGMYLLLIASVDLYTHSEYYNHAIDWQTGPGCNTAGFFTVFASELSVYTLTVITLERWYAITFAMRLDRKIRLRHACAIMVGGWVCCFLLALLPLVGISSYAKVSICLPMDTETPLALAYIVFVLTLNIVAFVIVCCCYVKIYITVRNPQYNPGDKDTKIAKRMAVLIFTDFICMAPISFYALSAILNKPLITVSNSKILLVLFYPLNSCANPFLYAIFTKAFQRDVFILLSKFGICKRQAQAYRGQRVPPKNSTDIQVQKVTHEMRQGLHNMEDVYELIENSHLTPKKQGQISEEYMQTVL
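Read-out is FRET at 665 nm (cryptate excitation 337 nm) from a cryptate-tagged anti-cAMP antibody, competed by cell cAMP against cAMP-d2. Compounds are tested on freshly harvested TSHR cells challenged with 4nM TSH (EC80) for 2 hours at 37 deg C.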
RXFP1 agonist: agonists of human relaxin receptor RXFP1; HEK293T-RXFP1 cAMP TR-FRET, 30 min; response scale: percent of porcine relaxin response, buffer zero; Q9HBX9; 0.3% of 370,000 active; Potency, µM (titrated, usually from 57.5 µM), for the others: top-dose activation, hits mostly activators; AID 2676; active means well fitted activation curve with a large enough effect; inconclusive means small, poorly fitted or top-dose-only effect; further: potency means the concentration at half of the fitted maximal effect; on the % scale 0 is the no-effect control and ±100 the full control effect; nearly all actives have a fitted effect of over 60% in size
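HEK293T cells stably expressing RXFP1 were pretreated with the PDE4 inhibitor Ro 20174, exposed to compounds for 30 min at 37C, lysed, and cAMP was read by TR-FRET. Data normalized to buffer (basal) and 29 nM porcine relaxin (100%).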
* marks the source's active call; other numbers are inactive results; i = inactive; ? = inconclusive; / = no result given; ! = a repeat was not active; [ ] = remark or other dose. The list is not random: actives were taken first. Their share in the collection is about 1.3%.

SMILES	RXFP1 antag	Akt phos inh	gsp agonist	gsp antagonist	TSHR antagonist	RXFP1 agonist
O=C(CCC(=O)Nc1ccccc1)N/N=C/c1ccc2c(c1)OCO2	0	i	4%	3%	9	0%
CCOCCCNc1ncnc2c1[nH]c1ccccc12	-6	/	28%	-22%	-10	1%
COc1ccc2c(c1)c(CC(=O)NCc1cc([N+](=O)[O-])ccc1O)c(C)n2C(=O)c1ccc(Cl)cc1	-84*	i	8%	35µM*	?	5%
C=CCn1c(SCC(=O)Nc2sccc2C(N)=O)nc2ccc(Cl)cc2c1=O	6	i	13%	-30%	-26	0%
CCC(CC)c1nn2c(N)c(/C=C3\C(C)=Nc4ccccc43)c(=O)nc2s1	-69*	i	-10%[15.4 µM]	-15%	-20	-1%
O=C(Cn1ncn2c(cc3sccc32)c1=O)NCCc1ccccc1	-5	/	/	/	/	25%
COc1ccc(-n2c(=O)c3ccc(C(=O)NCc4ccc(C)cc4)cc3n(CC(=O)Nc3ccc(F)cc3)c2=O)cc1	/	/	/	/	/	32µM*
Cc1cc(C)cc(OCCCC(=O)O)c1	-4	-106%*	-29%	0%	2	0%
COc1ccc(N=Nc2nc3ccc(Br)cc3n2C)cc1	-7	-106%*	-1%	-30%	63	-4%
Cn1c(=O)c2c(nc(N3CCOCC3)n2C)n(C)c1=O	2	i	27%	-2%	-6	2%
CCC(=O)OC1=C(C(C)=O)N(Cc2ccccc2)S(=O)(=O)c2ccccc21	-9	/	/	/	/	4%
COc1ccc([N+](=O)[O-])cc1N(CC(O)CN1CCCC1)S(=O)(=O)c1ccc(C)cc1 (stereo unspecified)	-66*	i	?	4%	-2	-1%
C#CC(C)(CC)OC(=O)c1ccccc1C(=O)O (stereo unspecified)	8	/	/	/	/	/
CCOc1cc(N2CCOCC2)c(OCC)cc1NC(=O)c1ccc(S(C)(=O)=O)cc1	-16	i	-17%[15.4 µM]	-13%	-8	-1%
CCOc1ccc(OCC(=O)N2CCOCC2)cc1	-1	-98%*	-40%	5%	5	0%
CCCC(=NC(C)CC)C1=C(O)CC(c2ccccc2)CC1=O (stereo unspecified)	-24	i	4%[15.4 µM]	-7%	-88*	1%
CCCCc1nnc(NC(=O)CCc2ccccc2)s1	5	i	-1%	12%	73	0%
CCOc1ccccc1C(=O)Nc1ccc(NC(=O)c2ccccc2)cc1	0	i	-4%	9%	18	2%
O=C(N/N=C/c1cccc2ccccc12)c1ccncc1	-11	i	0%	-9%	-22	-1%
c1ccc(Cn2c(-c3ccccc3)nc3nc4ccccc4nc32)cc1	-12	i	27%	-17%	-6	5%
N=C1/C(=C/c2cccs2)C(=O)N=C2SN=C(SCc3ccccc3)N12	-10	i	16%	32µM*	-16	2%
O=C(Nc1ccc(Br)cc1)N1CCCCCCC1	-14	-110%*	-31%	4%	5	1%
COc1cc(C)ccc1OCCSc1nc2ccc(NC(=O)c3ccc4c(c3)OCO4)cc2s1	/	/	/	/	/	5%
O=C(/C(=C\c1ccccc1)c1nc2ccccc2[nH]1)c1ccc(Cl)cc1	-28	i	-1%	-8%	-9	0%
CN(c1ccccc1)S(=O)(=O)c1cccc(C(=O)NCC(=O)Nc2ccc(F)c(F)c2F)c1	5	i	26%	?	/	/
SMILES	RXFP1 antag	Akt phos inh	gsp agonist	gsp antagonist	TSHR antagonist	RXFP1 agonist
Cc1cccnc1NC(=O)c1ccc(Cl)c(S(=O)(=O)N2CCCCCC2)c1	-28	i	-74%	-2%	-42	0%
COC(=O)c1cccc(NC(=O)Nc2ccc(Cl)c(Cl)c2)c1	?	i	-1%	35µM*	-36	0%
CCN(CC)CCN1C(=O)C(O)=C(C(=O)c2cc3ccccc3o2)C1c1cccnc1 (stereo unspecified)	11	i	?	2%	30	27%
CN(Cc1ccco1)S(=O)(=O)c1nnc(NC(=O)c2ccccc2Cl)s1	-10	i	?	?	-9	11µM*!
Cc1ccc(S(=O)(=O)N2CCN(C(=O)CCC(=O)NCCc3ccc(F)cc3)CC2)cc1	-12	i	7%[15.4 µM]	3%	-4	-1%
CCn1c(C)nc2cc(C(=O)NNS(=O)(=O)c3c(C)c(C)cc(C)c3C)ccc21	3	-120%*	-7%	1%	-6	0%
COc1ccc(C2=C(C)C(N3CCC(C(=O)NCc4ccc(C)o4)CC3)=NS2(=O)=O)cc1	-6	/	/	/	/	2%
COC(=O)C1=C(C)NC(C)=C(C(=O)OCCN(C)Cc2ccccc2)C1c1cccc([N+](=O)[O-])c1 (stereo unspecified)	-76*	i	/	25%	-19	-1%
CC1=NN(C(N)=S)C(=O)C1N=Nc1c(Br)cc(Br)cc1Br (stereo unspecified)	-64*	i	9%	-10%	-43	-3%
COc1ccc(NC(=O)C2CCCN2c2nn3c(=O)cc(C)nc3s2)cc1 (stereo unspecified)	6	i	22µM*	13%	-7	?
OC(CN1CCCCC1)Cn1c2ccc(Cl)cc2c2cc(Cl)ccc21 (stereo unspecified)	-62*	i	-17%[15.4 µM]	15%	26	-1%
COc1cccc(Nc2nc3ccccc3nc2NS(=O)(=O)c2cccs2)c1	-2	i	13%	14µM*	?	5%
Cc1cccc(NC(=O)c2ccc(COc3ccc(Cl)cc3Cl)o2)n1	-11	-128%*	6%	6%	-26	0%
O=C(OCc1cccc([N+](=O)[O-])c1)c1cnccn1	0	i	5.6µM*	16%	3	22µM*
N#CC(c1ccccc1O)N1N=C(c2ccccc2)CC1c1ccccc1 (stereo unspecified)	-1	i	0%	-6%	-6	1%
O=C(CSc1nc2ccsc2c(=O)n1CC1CCC(C(=O)O)CC1)c1ccc(Cl)cc1 (stereo unspecified)	-17	i	5%[15.4 µM]	22µM*	-27	3%
CCOc1ccc(NC(=O)CSC2=Nc3ccccc3C3=NC(CCC(=O)NCc4ccccc4)C(=O)N23)cc1 (stereo unspecified)	-4	/	/	/	/	13%
CCCC(=O)Nc1cccc(NC(=O)c2ccc3c(c2)OCO3)c1	-13	-115%*	19%	-20%	2	-2%
NC(=O)c1cc(S(=O)(=O)NCc2cccc(Br)c2)cs1	-17	/	20%	-12%	5	1%
CC(C)CN1C(=O)c2ccc(C(=O)Nc3ccncc3)cc2C1=O	-4	i	-65%	28µM*	-46	0%

Screening data as filed in PubChem.
